# Reference: PubChem BioAssay AID2148 (The Scripps Research Institute Molecular Screening Center, 2009)
# Hit rate of the full screen: of about 2,400 compounds, about 1,500 (62%) were called active. Cut-off read from the data, not from the text of the source: active = inhibition above about 22%; inactive = the rest. The set was probably picked from earlier hits. A selection follows.
# Target: Melanin-concentrating hormone receptor 1 (Homo sapiens) (UniProt Q99705)
# Test: MCHR1 antagonists in cells, counter-screen for GPR7 antagonist project, cell-based, fluorescence, human (AID 2148);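 note: 0% = vehicle with agonist and 100% = vehicle without agonist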
# Conditions: MCHR1-expressing cells, fluorescence antagonist assay; at 4.4 µM; stronger effect = higher value
row,Structure (SMILES),inhibition
1,CC(C(=O)N1CCN(c2ccccc2F)CC1)c1ccc([N+](=O)[O-])cc1 (centres undefined),27.9% (active)
2,O=C(CCCN1CCc2[nH]c3ccc(F)cc3c2C1)c1ccc(F)cc1,44.6% (active)
3,N=c1n(CCc2ccccc2)c2ccccc2n1Cc1ccccc1F,53.5% (active)
4,O=S(=O)(c1ccc(OCC(O)CN2CCN(c3ccccc3Cl)CC2)cc1)N1CCOCC1 (centres undefined),38.9% (active)
5,CCc1ccc(OCC2c3cc(OC)c(OC)cc3CCN2C(C)=O)cc1 (centres undefined),29.6% (active)
6,CN(c1ccccc1)S(=O)(=O)c1ccc(C(=O)NCCc2ccccc2)cc1,11.5% (inactive)
7,CN(C)S(=O)(=O)N1CCC(Oc2cccc(C(=O)NCCCC3CCCC3)c2)CC1,90.4% (active)
8,Cc1cc2c(cc1C)N(Cc1ccccc1)C1=NCCCN12,9.03% (inactive)
9,CC1(C)CC(CNCCC(c2ccc(F)cc2)c2ccco2)CCO1 (centres undefined),23.9% (active)
10,Cc1ccccc1Nc1nnc(SCC(=O)c2cc3ccccc3o2)s1,10.6% (inactive)
11,COc1ccc([N+](=O)[O-])cc1N(CC(O)CN(CC(C)C)CC(C)C)S(=O)(=O)c1ccc(C)cc1 (centres undefined),66% (active)
12,CN(C)CCCN(C(=O)c1ccc(S(=O)(=O)N2CCCCCC2)cc1)c1nc2ccc(Br)cc2s1,71.8% (active)
13,COCCCNC(=S)N1CCN(c2nc(-c3cccc(OC)c3)cs2)CC1,51.1% (active)
14,Cc1c(CCO)c(=O)n(-c2ccccc2)n1S(=O)(=O)c1ccc(F)cc1,-12.3% (inactive)
15,CS(=O)(=O)N(Cc1ccc(Cl)cc1)c1ccc(C(=O)NCCSCc2ccco2)cc1,22.2% (active)
16,C=CCNC(=O)COC(=O)c1ccccc1C(=O)N(C)C1CCCCC1,-2.95% (inactive)
17,Cc1ccc(NC(=O)CN2CCC3(O)CCCCC3C2c2ccc3c(c2)OCO3)c(C)c1 (centres undefined),24.9% (active)
18,CCN1CCN(c2c(Cl)cccc2NC(=O)c2ccc(Br)o2)CC1,21% (inactive)
19,CC(C)OCCCNc1ncnc2c1[nH]c1ccc(F)cc12,70.9% (active)
20,O=C(Nc1ccccc1F)c1ccc2c(c1)OCO2,2.37% (inactive)
21,CCN(CC)Cc1c(C(=O)OC)nnn1-c1nonc1N,5.07% (inactive)
22,CC(=O)Nc1ccc(S(=O)(=O)N(C)CC(=O)NCCC2=CCCCC2)cc1,-1.52% (inactive)
23,Cc1ccc(O)c(NC(=S)NC(=O)COc2ccc(Br)cc2)c1,83.8% (active)
24,Cc1cc(OCc2ccc(C(=O)Nc3ccc(C(=O)O)cc3)o2)ccc1Cl,22% (active)
